Some test systems named below: SR leukemia; OVCAR-8 ovarian; OVCAR-5 ovarian; OVCAR-4 ovarian; SK-OV-3 ovarian; IGROV1 ovarian; OVCAR-3 ovarian; HS 578T breast; NCI/ADR-RES ovarian; T-47D breast; BT-549 breast; MDA-MB-435 melanoma; SW-620 colon; MCF7 breast; HCT-116 colon; HCC-2998 colon; KM12 colon.
What all share (experiment): NCI-60 one-dose screen, 48 h (100 = growth as untreated, 0 = no growth, -100 = all killed)
Holding throughout (settings): 10 µM unless noted

Compounds without any hit were thinned out: in the full panel of roughly 83,000, 20% have a hit.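 Activity criterion: percent growth below 10, measured after cells in 96-well plates were exposed to a single compound concentration for 48 hours.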 Unmarked numbers belong to inactive results. The source made the active and inactive calls.

Consider `Cn1cc(-c2ccc3nc(-c4ccc(CC(=O)Nc5cc(C(C)(C)C)no5)cc4)cnc3c2)cn1`, for which the growth in the experiment with SR leukemia is 15.2% [30 µM]; in the experiment on OVCAR-8 ovarian it was 31.5% [30 µM]; in the experiment on OVCAR-5 ovarian, 44.8% [30 µM]; in the experiment on OVCAR-4 ovarian, 28.7% [30 µM]; in the experiment with SK-OV-3 ovarian, 11.2% [30 µM]; with IGROV1 ovarian, -2.97% [30 µM] (active). For the same compound, the growth was 29.6% [30 µM] in the experiment on OVCAR-3 ovarian; 21.9% [30 µM] with HS 578T breast; 19.8% [30 µM] with NCI/ADR-RES ovarian; 26% [30 µM] with T-47D breast; 53.3% [30 µM] in the experiment with BT-549 breast; 26.2% [30 µM] in the experiment with MDA-MB-435 melanoma. In addition, the growth with SW-620 colon is 34.5% [30 µM]; in the experiment on MCF7 breast, 87.1% [30 µM]; with HCT-116 colon, 15.3% [30 µM]; with HCC-2998 colon, 47.3% [30 µM]; in the experiment on KM12 colon, 6.95% [30 µM] (active).

Regarding `O=C(CCc1nc(-c2cccc(Cl)c2)no1)Nc1ccccn1`, the growth in the experiment with SR leukemia is 89.1%; in the experiment with OVCAR-8 ovarian, 106%; in the experiment with OVCAR-5 ovarian, 100%; with OVCAR-4 ovarian, 107%; in the experiment with SK-OV-3 ovarian, 104%; in the experiment with IGROV1 ovarian it was 90.4%. Also, the growth is 108% in the experiment with OVCAR-3 ovarian; 93.8% with HS 578T breast; 95% in the experiment with NCI/ADR-RES ovarian; 107% in the experiment on T-47D breast; 95.7% with BT-549 breast; 105% with MDA-MB-435 melanoma. Moreover, the growth in the experiment on SW-620 colon is 103%; with MCF7 breast, 90.2%; in the experiment on HCT-116 colon, 99.1%; with HCC-2998 colon it was 97.7%; with KM12 colon it was 98%.

On to `NS(=O)(=O)Oc1ccc(NC(=O)C23CC4CC(CC(C4)C2)C3)cc1Cl`, for which the growth was 99% in the experiment on SR leukemia; 98.4% in the experiment on OVCAR-8 ovarian; 101% in the experiment with OVCAR-5 ovarian; 83.9% in the experiment on OVCAR-4 ovarian; 95.9% in the experiment with IGROV1 ovarian; 103% in the experiment on OVCAR-3 ovarian. In addition, the growth with HS 578T breast is 95.5%; with NCI/ADR-RES ovarian, 93.6%; with T-47D breast it was 75.4%; in the experiment on BT-549 breast, 99.3%; with MDA-MB-435 melanoma it was 99.5%; in the experiment with SW-620 colon it was 106%. In addition, the figures for the growth with MCF7 breast, with HCT-116 colon and with HCC-2998 colon were 97.3%, 107% and 103%, respectively.

`O=[N+]([O-])c1ccc(-c2cc3c(Nc4ccc(Sc5nc6ccccc6s5)c(Cl)c4)ncnc3s2)cc1`: the growth with SR leukemia was 38.7%; with OVCAR-8 ovarian, 23.5%; with OVCAR-5 ovarian it was 49.9%; in the experiment on OVCAR-4 ovarian, 35.2%; with SK-OV-3 ovarian, 37.1%; with IGROV1 ovarian it was 43.8%. For the same compound, the growth with OVCAR-3 ovarian was 14.7%; with T-47D breast, 37.1%; in the experiment on BT-549 breast it was 87.6%; in the experiment with MDA-MB-435 melanoma, 30.8%; with SW-620 colon, 49.5%; in the experiment with MCF7 breast it was 16.2%. The growth was 11.9% in the experiment with HCT-116 colon, 49.7% with HCC-2998 colon and 35.1% in the experiment on KM12 colon.

For `Cc1nc(Nc2ccc(N)cc2)c2ccccc2n1`, the growth is 56.8% in the experiment on SR leukemia; 95.3% in the experiment with OVCAR-8 ovarian; 100% in the experiment with OVCAR-5 ovarian; 91.2% in the experiment on OVCAR-4 ovarian; 113% in the experiment with SK-OV-3 ovarian; 92.7% in the experiment on IGROV1 ovarian. The growth with OVCAR-3 ovarian is 101%; in the experiment on HS 578T breast, 104%; in the experiment with NCI/ADR-RES ovarian, 93.6%; with T-47D breast it was 101%; with BT-549 breast, 104%; in the experiment with MDA-MB-435 melanoma it was 64.6%. Moreover, the growth is 99% in the experiment on SW-620 colon; 75.8% in the experiment on MCF7 breast; 95.3% in the experiment with HCT-116 colon; 104% in the experiment on HCC-2998 colon; 98.3% in the experiment with KM12 colon.

`CC(C)(C)OC(=O)N1Cc2cc3ccccc3nc2C1CO` (stereo not drawn): the growth in the experiment with SR leukemia is 137%; in the experiment on OVCAR-8 ovarian, 92.2%; with OVCAR-5 ovarian it was 110%; with OVCAR-4 ovarian, 96%; in the experiment with SK-OV-3 ovarian it was 119%; in the experiment with IGROV1 ovarian it was 92.7%. The growth is 101% in the experiment with OVCAR-3 ovarian; 102% with HS 578T breast; 106% with NCI/ADR-RES ovarian; 103% in the experiment on T-47D breast; 85% with BT-549 breast; 88.1% in the experiment with MDA-MB-435 melanoma. For the same compound, the growth in the experiment on SW-620 colon was 94.5%; in the experiment with MCF7 breast, 90.7%; with HCT-116 colon it was 98.4%; with KM12 colon it was 106%.

As to `CC(=O)Nc1ccc(C(=O)/C=C/c2ccccc2)cc1`, the growth with SR leukemia was 49.6%; with OVCAR-8 ovarian it was 75.1%; with OVCAR-5 ovarian, 94.6%; with OVCAR-4 ovarian, 99.9%; in the experiment with SK-OV-3 ovarian, 105%; in the experiment with IGROV1 ovarian, 77%. Further, the growth with OVCAR-3 ovarian was 77.3%; with HS 578T breast, 98.8%; in the experiment on NCI/ADR-RES ovarian it was 94.2%; in the experiment with T-47D breast, 74.9%; in the experiment with MDA-MB-435 melanoma, 89.1%; in the experiment on SW-620 colon, 90.4%. The growth in the experiment on MCF7 breast is 24.3%; in the experiment on HCT-116 colon, 1.2% (active); in the experiment with HCC-2998 colon, 88.7%; in the experiment on KM12 colon it was 22.8%.

Turning to `CN1CCN(C2=C(Cl)C(=O)c3ccccc3C2=O)CC1`, the growth with SR leukemia is 24.3%; in the experiment with OVCAR-8 ovarian, 67.1%; in the experiment with OVCAR-5 ovarian it was 119%; with OVCAR-4 ovarian, 84%; with SK-OV-3 ovarian, 102%; in the experiment on IGROV1 ovarian, 60.7%. Moreover, the growth in the experiment on NCI/ADR-RES ovarian was 69.8%; in the experiment with T-47D breast it was 80.8%; with MDA-MB-435 melanoma, -75% (active); in the experiment on SW-620 colon, 98.8%; in the experiment on MCF7 breast, 54.9%; in the experiment with HCT-116 colon, 10.2%. Further, the growth in the experiment with HCC-2998 colon is 86.5%.

In the case of `O=[N+]([O-])c1ccc(-c2cc3c(Nc4ccc(Cl)c(C(F)(F)F)c4)ncnc3s2)cc1`, the growth in the experiment with SR leukemia was 17%; with OVCAR-8 ovarian it was 10.1%; in the experiment with OVCAR-5 ovarian, 26.6%; in the experiment with OVCAR-4 ovarian, 11.1%; with SK-OV-3 ovarian, -11.5% (active); in the experiment on IGROV1 ovarian, 38%. Moreover, the growth in the experiment on OVCAR-3 ovarian was 5.57% (active); with HS 578T breast, 37.9%; in the experiment on NCI/ADR-RES ovarian, 2.94% (active); in the experiment on T-47D breast it was -6.08% (active); with BT-549 breast it was 8.01% (active); in the experiment with MDA-MB-435 melanoma, 5.4% (active). Besides, the growth in the experiment with MCF7 breast was 3.55% (active); in the experiment on HCT-116 colon it was 6.29% (active); in the experiment with HCC-2998 colon it was 19.2%; in the experiment with KM12 colon, 10.9%.

Regarding `CC(C)c1ccc(NC(=O)Cc2ccc(Nc3ncnc4cc(-c5cnn(CCN(C)C)c5)ccc34)cc2)cc1`, the growth in the experiment with SR leukemia is -49.1% [30 µM] (active); in the experiment on OVCAR-8 ovarian it was -27.5% [30 µM] (active); in the experiment on OVCAR-5 ovarian, -98.9% [30 µM] (active); in the experiment with OVCAR-4 ovarian, -83.1% [30 µM] (active); in the experiment with SK-OV-3 ovarian, -30.6% [30 µM] (active); with IGROV1 ovarian it was -69.7% [30 µM] (active). For the same compound, the growth in the experiment on OVCAR-3 ovarian was -89.6% [30 µM] (active); in the experiment with HS 578T breast, -60.6% [30 µM] (active); in the experiment on T-47D breast, -37.1% [30 µM] (active); in the experiment with BT-549 breast it was -15.3% [30 µM] (active); in the experiment on MDA-MB-435 melanoma, -85.4% [30 µM] (active); with SW-620 colon, -82.6% [30 µM] (active). In addition, the growth in the experiment with MCF7 breast was -49.1% [30 µM] (active); with HCT-116 colon, -19.7% [30 µM] (active); with HCC-2998 colon, -79.6% [30 µM] (active); with KM12 colon it was -86.4% [30 µM] (active).

These data come from PubChem BioAssay (NCI).
